Experimental findings from PubChem BioAssay (Tox21) are described below.

For test [1], the target named is Luciferin 4-monooxygenase (Photinus pyralis) (UniProt P08659). The test is described as follows: qHTS assay to identify small molecule inhibitors of firefly luciferase (AID 1224835). Note: nearly all actives have a fitted effect of over 25% in size. In short, it runs like this: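 Quantitative HTS format; KM concentrations of both substrates. Purified P. pyralis FLuc activity quantified from luminescence images.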
Test [2] is described as follows: qHTS assay to identify small molecule agonists of the constitutive androstane receptor (CAR) signaling pathway - cell viability counter screen (AID 1224836). Note: nearly all actives have a fitted effect of over 45% in size. The gist of the method:
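Fluorescence from CellTiter-Fluor indicates live cells after 23 h exposure. The human hepatoma line expresses hCAR and a CYP2B6-2.2kb reporter. Incubation medium contains 0.75 uM PK11195 (final).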

The nature of test [3]: qHTS assay to identify small molecule antagonists of the constitutive androstane receptor (CAR) signaling pathway - cell viability counter screen (AID 1224837). Note: nearly all actives have a fitted effect of over 45% in size. The gist of the method:
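Cytotoxicity counter-screen: CellTiter-Fluor fluorescence after 23 h compound exposure (15-point qHTS) in double-stable HepG2-CYP2B6-hCAR cells, with 50 nM CITCO added.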
For orientation: Quantitative high-throughput screening tests each substance at several concentrations.

The nature of test [4]: qHTS assay to identify small molecule antagonists of the estrogen related receptor signaling pathway with the pleiotropic PPARgamma coactivator (PGC) from Tox21 10K library - cell viability counter screen (AID 1224840; active = well fitted cell-killing curve with a large enough effect in the repeat runs, not every such curve was filed as active; note: nearly all actives have a fitted effect of over 40% in size; note: potency is the fitted concentration of half-maximal effect). The gist of the method:
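Counter-screen for cytotoxicity: after 17.5 h compound exposure at 37 C, CellTiter-Fluor reagent added to PGC/ERR cells for 30 min and fluorescence read. Cells were seeded at 2,000 per well 6 h before dosing.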

The nature of test [5]: qHTS assay to identify small molecule agonists of the hypoxia (HIF-1) signaling pathway - cell viability counter screen (AID 1224844; calls by dose curve; note: nearly all actives have a fitted effect of over 50% in size). In short, it runs like this: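 Cytotoxicity measured by CellTiter-Glo ATP luminescence in the wells also read for beta-lactamase signal. Cells were HRE-bla ME-180 (2,000/well, 0.5% dialyzed FBS), exposed to compounds for 17 h at 37C.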
Test [6] in a line: qHTS assay to identify small molecule agonists of H2AX (AID 1224845; active = well fitted activation curve with a large enough effect in the signal ratio in the repeat runs, not every such curve was filed as active; the % refers to the signal ratio; note: potency is the fitted concentration of half-maximal effect). The gist of the method: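 Wild-type CHO-K1 cells plated overnight, then exposed 3 hr at 37C to compounds at 15 concentrations (0.76% DMSO). Lysed, then HTRF anti-pH2AX(S139)-cryptate/anti-H2AX-d2 detection after 24 hr at room temperature; emissions 665 and 620 nm.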
Test [7] in a line: qHTS assay to identify small molecule agonists of H2AX - cell viability counter screen (AID 1224847; calls by dose curve; note: top concentration of the series differs between compounds; nearly all actives have a fitted effect of over 30% in size). The gist of the method: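 Viability of CHO-K1 (wild type) cells after 3 hr compound exposure was measured by CellTiter-Glo luminescence.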
The nature of test [8]: qHTS RealTime-Glo MT Cell Viability Assay in HepG2 cells - 24 hour (AID 1224867). Note: nearly all actives have a fitted effect of over 50% in size. The gist of the method: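 Compound treatment began 5 h after plating HepG2 cells (600/well) with NanoLuc luciferase and prosubstrate. Plates stayed at 37 C for 40 h; luminescence was captured at six time points, 0 h through 40 h.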
The nature of test [9]: A CellTox Green Cytotoxicity Assay to monitor cytotoxicity in HEK293 cells - 0 hour (AID 1224869). Note: nearly all actives have a fitted effect of over 50% in size. In short, it runs like this: (§1)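 Fluorescence from a DNA-binding dye excluded by viable cells was measured repeatedly in the same HEK293 wells (600 cells/well) during continuous compound exposure at 37 C. Each assay gives one read point: 0, 8, 16, 24, 32 or 40 h.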
Test [10] can be described thus: qHTS RealTime-Glo MT Cell Viability Assay in HepG2 cells - 40 hour (AID 1224870). Note: nearly all actives have a fitted effect of over 50% in size. In short, it runs like this:
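HepG2 cells mixed with RealTime-Glo MT reagents (NanoLuc plus cell-permeant prosubstrate) were seeded at 600 cells/well, incubated 5 h at 37 C/5% CO2, then pinned with compounds in DMSO; nonlytic luminescence tracked viability during 40 h treatment.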

Test [11] can be described thus: A CellTox Green Cytotoxicity Assay to monitor cytotoxicity in HEK293 cells - 40 hour (AID 1224871). Note: nearly all actives have a fitted effect of over 45% in size. In short, it runs like this: as §1
The target in test [12] is Thyrotropin receptor (Homo sapiens) (UniProt P16473). Briefly: qHTS assay to identify small molecule agonists of the thyroid stimulating hormone receptor (TSHR) signaling pathway (AID 1224843; calls by dose curve; note: nearly all actives have a fitted effect of over 45% in size). The gist of the method: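 Compounds are titrated over 15 concentrations, in triplicate, onto TSHR-HEK293 cells seeded at 800/well. Plates sit 30 min at room temperature before cAMP-d2 and anti-cAMP cryptate are added; signal is read after a further hour.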

The nature of test [13]: qHTS assay to identify small molecule agonists of the hypoxia (HIF-1) signaling pathway (AID 1224846; active = well fitted activation curve with a large enough effect in the signal ratio in the repeat runs, not every such curve was filed as active; the % refers to the signal ratio). In short, it runs like this:
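Compounds added to ME-180 cells carrying hypoxia-response-element beta-lactamase reporter (0.5% dialyzed FBS, 5 h preplating), 17 h at 37C; agonist activity detected by CCF4-AM B/G FRET read-out.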

Test [14] is described as follows: qHTS assay to identify small molecule antagonists of the estrogen related receptor signaling pathway with the pleiotropic PPARgamma coactivator (PGC) from Tox21 10K library (AID 1224841; call rule not given here). In short, it runs like this: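 Luminescence (One-Glo, 30 min at room temperature) after 18 h compound treatment at 37 C of PGC/ERR reporter cells plated at 2,000 cells/well and settled 6 h beforehand.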

A short description of test [15]: qHTS assay to identify small molecule agonists of the estrogen related receptor signaling pathway with the pleiotropic PPARgamma coactivator (PGC) from Tox21 10K library (AID 1224842). Note: nearly all actives have a fitted effect of over 15% in size. In short, it runs like this: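 PGC/ERR reporter cells (NTP line) were seeded 2,000 per well, rested 6 h at 37 C/5% CO2, then pin-dosed with compounds in DMSO for 18 h at 37 C; luciferase read by One-Glo luminescence after 30 min at room temperature.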

Test [16] can be described thus: qHTS assay to identify small molecule antagonists of the estrogen related receptor (ERR) signaling pathway from Tox21 library (AID 1224848). Note: nearly all actives have a fitted effect of over 50% in size. In short, it runs like this: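 First, 2,000 ERR cells per well were plated and held 6 h at 37 C/5% CO2. Next, compounds in DMSO were pinned in and left 18 h at 37 C. Finally, ONE-Glo was added and luminescence read after 30 min at room temperature.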

Test [17] is described as follows: qHTS assay to identify small molecule agonists of the estrogen related receptor (ERR) signaling pathway from Tox21 library (AID 1224849; calls by dose curve; note: nearly all actives have a fitted effect of over 15% in size). Particulars: ERR reporter cell line, ONE-Glo luciferase, 18 h; at 92.4 µM (top of the series) unless noted. In short, it runs like this: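 Luminescent agonist read-out (One-Glo, 30-minute room-temperature incubation) following 18-hour compound treatment at 37 C of the ERR cell line, which had been plated 6 hours before dosing.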

Test [18] is described as follows: qHTS RealTime-Glo MT Cell Viability Assay in HEK293 cells - 32 hour (AID 1224868). The gist of the method:
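Quantitative high-throughput screen of the Tox21 10K library in HEK293: cells and RealTime-Glo reagents plated together, compound added at 5 h, luminescence monitored through 40 h at 37 C.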

Test [19] concerns the target Nuclear receptor subfamily 1 group I member 3 (Homo sapiens) (UniProt Q14994). Briefly: qHTS assay to identify small molecule antagonists of the constitutive androstane receptor (CAR) signaling pathway (AID 1224838).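 Note: HepG2 cells stably expressing hCAR with CYP2B6 luciferase reporter stimulated by CITCO; nearly all actives have a fitted effect of over 40% in size.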 Note: potency is the fitted concentration of half-maximal effect. In short, it runs like this:
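Antagonism measured as luciferase signal (ONE-Glo, 30 min, room temperature) in CAR-stimulated cells: HepG2-CYP2B6-hCAR double-stable line exposed 24 hr at 37 C to compound in a 15-point series plus 50 nM CITCO.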

Test [20] shares this target. Briefly: qHTS assay to identify small molecule agonists of the constitutive androstane receptor (CAR) signaling pathway (AID 1224839).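 Note: HepG2 cells stably carrying human CAR and a CYP2B6 luciferase reporter; nearly all actives have a fitted effect of over 15% in size.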 The gist of the method:
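Stable hCAR/CYP2B6-2.2kb HepG2 line in DMEM with 10% FBS; compounds (15 concentrations) and 0.75 uM PK11195 final, 24 h at 37 C/5% CO2, then ONE-Glo luminescence after 30 min.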

Unmarked numbers belong to inactive results. Records with an inconclusive call do not appear. Active and inactive are the calls of the source. Unless noted, calls come from the whole dose curve; as a rule, active = well fitted curve in the direction sought with a large enough effect in the repeat runs; inconclusive = weak or mixed curves; inactive = no such curve, though single readings can be large; an effect the other way counts as inactive or inconclusive.
% is set by controls: 0 for no effect and ±100 for the full control effect.

Chain of Nuclear receptor subfamily 1 group I member 3 (Homo sapiens) (Q14994 whole entry, looked up): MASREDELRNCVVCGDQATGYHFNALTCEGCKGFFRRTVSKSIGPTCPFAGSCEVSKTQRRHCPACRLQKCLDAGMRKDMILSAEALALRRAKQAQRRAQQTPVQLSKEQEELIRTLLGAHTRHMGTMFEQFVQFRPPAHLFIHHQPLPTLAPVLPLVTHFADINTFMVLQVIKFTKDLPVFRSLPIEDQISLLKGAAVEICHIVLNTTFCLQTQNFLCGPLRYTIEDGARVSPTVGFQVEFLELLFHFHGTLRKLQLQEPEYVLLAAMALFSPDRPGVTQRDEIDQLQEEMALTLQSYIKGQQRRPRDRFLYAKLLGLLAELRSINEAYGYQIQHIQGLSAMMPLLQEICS
Chain of Thyrotropin receptor (Homo sapiens) (P16473 whole entry, looked up): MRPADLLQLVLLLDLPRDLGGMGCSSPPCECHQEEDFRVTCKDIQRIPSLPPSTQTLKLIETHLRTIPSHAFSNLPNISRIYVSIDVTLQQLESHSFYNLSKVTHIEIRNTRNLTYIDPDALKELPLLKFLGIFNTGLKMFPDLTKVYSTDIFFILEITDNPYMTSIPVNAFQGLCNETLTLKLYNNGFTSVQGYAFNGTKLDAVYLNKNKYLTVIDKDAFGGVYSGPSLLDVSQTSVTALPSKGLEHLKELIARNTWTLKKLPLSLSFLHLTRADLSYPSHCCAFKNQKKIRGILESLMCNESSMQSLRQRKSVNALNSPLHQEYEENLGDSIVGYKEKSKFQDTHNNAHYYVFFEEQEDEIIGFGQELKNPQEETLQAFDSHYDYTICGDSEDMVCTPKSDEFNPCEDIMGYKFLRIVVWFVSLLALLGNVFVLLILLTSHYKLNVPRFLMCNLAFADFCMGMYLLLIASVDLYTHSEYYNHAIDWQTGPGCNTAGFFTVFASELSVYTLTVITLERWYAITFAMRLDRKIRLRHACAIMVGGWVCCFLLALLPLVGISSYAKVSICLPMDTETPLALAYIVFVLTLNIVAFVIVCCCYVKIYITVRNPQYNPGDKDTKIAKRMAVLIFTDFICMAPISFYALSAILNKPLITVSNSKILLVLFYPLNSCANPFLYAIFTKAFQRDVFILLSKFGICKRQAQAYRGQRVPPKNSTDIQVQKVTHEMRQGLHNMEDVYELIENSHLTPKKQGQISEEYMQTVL
Chain of Luciferin 4-monooxygenase (Photinus pyralis) (P08659 whole entry, looked up): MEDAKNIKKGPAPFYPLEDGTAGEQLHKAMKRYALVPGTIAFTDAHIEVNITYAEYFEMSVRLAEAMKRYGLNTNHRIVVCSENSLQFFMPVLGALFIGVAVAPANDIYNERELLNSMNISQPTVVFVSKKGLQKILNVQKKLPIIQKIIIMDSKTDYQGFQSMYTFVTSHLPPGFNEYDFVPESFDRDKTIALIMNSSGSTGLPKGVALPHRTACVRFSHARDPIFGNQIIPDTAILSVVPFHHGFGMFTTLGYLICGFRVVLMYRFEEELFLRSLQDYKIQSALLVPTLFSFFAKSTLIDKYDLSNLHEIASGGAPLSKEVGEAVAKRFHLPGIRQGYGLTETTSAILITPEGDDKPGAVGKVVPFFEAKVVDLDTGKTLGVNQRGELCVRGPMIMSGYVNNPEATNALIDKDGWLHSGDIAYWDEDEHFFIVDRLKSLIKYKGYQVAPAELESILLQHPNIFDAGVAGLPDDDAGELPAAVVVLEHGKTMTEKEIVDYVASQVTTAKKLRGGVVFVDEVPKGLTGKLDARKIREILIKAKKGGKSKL

Take `OC(c1ccccc1)(c1ccccc1)C1CCNCC1`: the Potency entry in test [1], in test [2], in test [3], in [4], in test [5] and in [6] was “inactive” throughout. Also, the Potency result in test [7], in test [8], in test [9], in test [10] and in [11] was “inactive” each time.
For `Clc1ccccc1N1CCNCC1`, the Potency entry in test [1], in [2], in test [3], in test [4], in test [12] and in [5] was “inactive” each time. Moreover, the Potency result in test [6], in test [7], in test [8], in [9], in test [10] and in test [11] was “inactive” each time. For the same compound, the call in [13] was inactive.
On to `C#C[C@]1(O)C=C[C@H]2[C@@H]3CCC4=CC(=O)CC[C@@H]4[C@H]3CC[C@@]21CC`, for which the Potency entry in test [1], in test [2], in test [3], in test [4], in test [5] and in [7] was “inactive” in each case. The Potency result in test [8], in test [9], in test [10] and in test [11] was “inactive” each time. Besides, the Potency in [6] was 19.6 µM (active).
As to `CC(C)COP(=O)(OCC(C)C)OCC(C)C`, the Potency entry in test [1], in test [2], in test [3], in test [4], in test [14] and in test [5] was “inactive” throughout. Further, the Potency result in test [16], in [8], in [18], in test [9] and in test [10] was “inactive” each time. For the same compound, the call in test [15] and in test [13] was inactive. Also, the activity change, positive = activation in test [17] is -2.2%.
With `CC(C1CC1)C(O)(Cn1cncn1)c1ccc(Cl)cc1` (configuration not stated), the Potency result in [1], in test [2], in test [3], in test [4], in test [12] and in test [5] was “inactive” in each case. In addition, the Potency entry in test [6], in [7], in [8], in [9], in [10] and in [11] was “inactive” throughout. In test [13], the compound was called inactive.
Consider `CC(C)CP(=S)(S)CC(C)C`, for which the Potency entry in test [1], in test [2], in [20], in test [12], in test [7] and in test [8] was “inactive” throughout. For the same compound, the Potency entry in [18], in test [9], in [10] and in [11] was “inactive” throughout. Also, the Potency in [19] was 3.44 µM (active); in [4], 2.73 µM (active). The outcome in [13] was inactive.
Take `Cc1cc(C)c(C(=O)P(=O)(C(=O)c2c(C)cc(C)cc2C)c2ccccc2)c(C)c1`: the Potency entry in test [1], in test [2], in [19], in test [20], in test [4] and in test [14] was “inactive” in each case. In addition, the Potency entry in [5], in [6], in test [7], in test [16], in [8] and in test [18] was “inactive” throughout. Also, the Potency result in test [9], in [10] and in test [11] was “inactive” in each case. Besides, the call in test [15] and in test [13] was inactive. In addition, the activity change, positive = activation in test [17] was -2.99%.
`CCC(=O)c1ccccc1`: the Potency entry in test [1], in test [2], in test [19], in test [20], in test [4] and in [12] was “inactive” throughout. Further, the Potency entry in test [5], in test [7], in test [8], in test [18], in [9] and in test [10] was “inactive” throughout. Besides, the Potency entry in test [11] was “inactive”. Besides, in test [13], the outcome was inactive.
With `C=C(C)[C@@H]1CC=C(C=O)CC1`, the Potency result in test [1], in test [2], in [3], in test [4], in test [14] and in test [5] was “inactive” each time. The Potency entry in test [7], in test [16], in [8], in [9], in test [10] and in test [11] was “inactive” in each case. The result in test [15] and in test [13] was inactive. In addition, the activity change, positive = activation in [17] is -5.19%.
